# Test results from PubChem BioAssay (Tox21).
# Inconclusive results are not listed. A call without a number means that no potency is given here. Activity calls are given as the source filed them. Calls follow the shape of the dose curve; as a rule, active = well fitted cell-killing curve with a large enough effect in the repeat runs; inconclusive = weak or mixed curves, or effect the other way; inactive = no such curve, though single readings can be large or run the other way.
# Assay: qHTS assay to identify small molecule agonists of the farnesoid-X-receptor (FXR) signaling pathway - cell viability counter screen (AID 743218); also: nearly all actives have a fitted effect of over 45% in size
# Conditions: FXR-bla HEK293T viability, CellTiter-Glo luminescence, 16 h; series mostly up to 62.6 µM
# Description: U.S. Tox21 Program National Center for Advancing Translational Sciences [NCATS] NIH Chemical Genomics Center [NCGC] U.S. Environmental Protection Agency [EPA] National Institutes of Environmental Health Sciences [NIEHS] National Toxicology Program [NTP] U.S. Food and Drug Administration [FDA] Tox21 Assay Overview: The farnesoid-X-receptor (FXR), a nuclear hormone receptor, is highly expressed in liver, intestine, kidney and adrenal cortex. Natural ligands of FXR are the bile acids (Cholic acid, Chenodeoxy cholic acid etc). FXR is an important regulator of diverse metabolic pathways, including the bile acid homeostasis, lipid and glucose metabolisms. FXR regulates the expression of target genes by binding either as a monomer or as a heterodimer with the retinoid X receptor (RXR). Numerous studies have reported that FXR exerts protective function during cholestasis, diabetes, liver regeneration, and cancer. To identify compounds that activate FXR signaling, GeneBLAzer FXR-UAS-bla HEK 293T cell line (Invitrogen, Carlsbad, CA) containing a beta-lactamase reporter gene under the control of a UAS response element was used to screen the Tox21 10K compound library. The cytotoxicity of the Tox21 compound library against the FXR-bla cell line was tested in parallel by measuring the cell viability using CellTiter-Glo assay in the same wells.
# Tox21 Assay Protocol Summary: FXR-bla cells were dispensed at 5000 cells/5uL/well in 1536-well black wall/clear bottom plates using a Multidrop Combi (Thermo Fisher Scientific, Waltham, MA) dispenser. After the assay plates were incubated at 37 C and 5% CO2 for 5 h, 23 nL of compounds dissolved in DMSO, positive controls or DMSO only was transferred to the assay plate by a Pintool station (Kalypsys, San Diego, CA). The assay plates were incubated at 37C for 16 h. After 1 uL of LiveBLAzerTM B/G FRET substrate was added using a Bioraptr Flying Reagent Dispenser (FRD) workstation (Beckman Coulter, Indianapolis, IN), the plates were incubated at room temperature for 2 h, and fluorescence intensity was measured by an Envision plate reader (PerkinElmer, Shelton, CT). For cell viability readout that measures cytotoxicity, 4uL/well of CellTiter-Glo reagent was added into the assay plates using a Bioraptr FRD. After 30 min incubation at room temperature, the luminescence intensity in the plates was measured using a ViewLux plate reader (PerkinElmer).
Structure (SMILES),Potency,"viability change, negative = cytotoxic"
O=P(c1ccccc1)(c1ccccc1)c1ccccc1,inactive,
N#C[C@@H]1CC(F)(F)CN1C(=O)CNC1CC2CCC(C1)N2c1ncccn1 (stereo not given in full),inactive,
O=C1c2ccccc2C(=O)c2c1ccc(O)c2O,inactive,
Nc1ccccc1Nc1ccccc1,inactive,
O=C(O)c1ccncc1,inactive,
O=[N+]([O-])c1ccccc1CCO,inactive,
CC1=C(C)C(=O)C(CCCCC#CCCCC#CCO)=C(C)C1=O,inactive,
CC(=O)c1ccc(Cl)c(Cl)c1Cl,inactive,
C=C[Si]1(C)O[Si](C)(C=C)O[Si](C)(C=C)O[Si](C)(C=C)O1 (stereo not given),inactive,
C/C=C1\[C@H]2C=C(C)C[C@]1(N)c1ccc(=O)[nH]c1C2,inactive,
CCCCOC(=O)C(C)Oc1ccc(Oc2ccc(C(F)(F)F)cn2)cc1 (stereo not given),inactive,
S=c1[nH][nH]c(=S)s1,inactive,
CCCCCCCCS,inactive,
CCCC(=O)OCCC(C)C,inactive,
CCCCC(CC)COCCC#N (stereo not given),inactive,
CC(C)Oc1ccccc1O,inactive,
O=c1[nH]nc(-c2ccc([N+](=O)[O-])o2)o1,inactive,
NC(=O)c1ccccc1C(N)=O,inactive,
Clc1cc(Cl)c2c(c1)N=C1CCCCCN1C2,inactive,
CC1=CC(=C(c2ccc(N)cc2)c2ccc(N)cc2)C=CC1=N,,-22.2% [at 5.95 µM] (inactive)

Structure (SMILES),Potency,"viability change, negative = cytotoxic"
Nc1nc(Cl)nc2c1ncn2[C@H]1C[C@H](O)[C@@H](CO)O1,inactive,
C=C(C)C(=O)OCCCCCCCCCCOC(=O)C(=C)C,inactive,
COc1cccc([C@H](O)C2CCN(CCc3ccc(F)cc3)CC2)c1OC,inactive,
CC(O)CN (stereo not given),inactive,
Sc1nc(S)nc(S)n1,inactive,
C[C@]12CCC(=O)C=C1[C@@H]1C[C@@H]1[C@H]1[C@@H]3[C@@H]4C[C@@H]4[C@@]4(CCC(=O)O4)[C@@]3(C)CC[C@@H]12,inactive,
CC(C(=O)O)c1ccc2c(c1)Cc1cccnc1O2 (stereo not given),inactive,
[O-][n+]1ccc(Cl)cc1,inactive,
COc1ccc(/C=C/S(=O)(=O)NC(=O)c2ccc(C)cc2Cl)cc1,inactive,
O=C1c2ccccc2C(=O)C1c1ccc2ccccc2n1,inactive,
c1ccc(CCNc2nc(-c3ccccc3)cs2)cc1,inactive,
O=C(c1ccco1)N1CCNCC1,inactive,
CC(C)CCCCCCCOC(=O)c1ccc(C(=O)OCCCCCCCC(C)C)c(C(=O)OCCCCCCCC(C)C)c1,inactive,
Nc1ccc(C(=O)Oc2ccccc2)c(O)c1,inactive,
CC(=O)c1cccnc1,inactive,
CCOC(C)OCC,inactive,
CCC(C(=O)O)c1ccc(N2Cc3ccccc3C2=O)cc1 (stereo not given),inactive,
Cc1c(Cl)cccc1Nc1ccccc1C(=O)O,inactive,
O=C(O)c1c2ccccc2cc2ccccc12,inactive,
COC=O,,22% [at 5.95 µM] (inactive)
